In ChEMBL document CHEMBL4513135, “CO-ADD screening of IQOG CSIS (Spain) compounds”:
Several values for one entry are separate records, joined by “and”; a condition that tells them apart may be missing. Equal entries are not always repeated. Measured potencies and affinities stand elsewhere.

Columns and labels:
Klebsiella pneumoniae = conditions: Concentration 32 ug.mL-1, ASSAY_TEST Inhibition of Bacterial Growth, detection method Absorption (OD600), MEDIA CAMHB, plate type 384well, NBS, CORNING #3640, time 18 hr
Candida albicans = conditions: 32 ug/mL
Cryptococcus neoformans = conditions: Concentration 32 ug.mL-1; ASSAY_TEST Inhibition of Fungal Growth; detection method Resazurin; Absorption (OD600-OD570); plate type 384well; NBS; CORNING #3640

| Structure (SMILES) | Inhibition (Klebsiella pneumoniae) [%] | Inhibition (Candida albicans) | Inhibition (Cryptococcus neoformans) [%] | Inhibition (Klebsiella pneumoniae; 32 ug/mL) |
| --- | --- | --- | --- | --- |
| N#CC1(Br)C(=NBr)Oc2c(ccc3ccccc23)C1c1ccc([N+](=O)[O-])cc1 (stereo not drawn) | 12.27 | 25.9% | -87.41 |  |
| N#C/C(=C\c1ccccc1)C(=O)c1ccccc1 | 5.05 | 4.89% | 5.95 |  |
| CCOC(=O)c1c(C)nc2nc3c(c(N)c2c1-c1ccc(OC)cc1)CCCCCC3 | 2.79 | -1.03% | -97 |  |
| CCOc1nc2nc3c(c(N)c2cc1C#N)CCCC3 | -2 | 2.23% | -62.45 |  |
| C#CCNc1nc(OC)c(C#N)c(-c2ccccc2)c1C#N | 13.71 | 1.22% | -26.89 |  |
| CC1=NC(=Cc2ccccc2)C(=O)S1 | 11 | 0.37% | -6.24 |  |
| CC(=O)CCc1c[nH]c2ccccc12 | 20.76 | 1.89% | -0.29 |  |
| COc1cc(C2C(C#N)=C(N)Oc3c2ccc2ccccc32)ccc1O (stereo not drawn) | -1.93 | 22.7% | -42.63 |  |
| CN(C)c1ccc(C(=NNC(=O)c2cc3ccccc3[nH]2)c2ccc(N(C)C)cc2)cc1 | -1.36 | -0.9% | -8.51 |  |
| N#Cc1c(N)nc(NCCC2CCN(Cc3ccccc3)CC2)c(C#N)c1-c1ccccc1 | 5.9 | 4.31% | -17.88 |  |
| O=C1OC(c2ccccc2)=NC1=Cc1ccccc1Cl | 11.08 | 1.66% | -1.51 |  |
| C=C1CN(C)c2c(C#N)cc(C#N)c(=N)n21 | 9.83 | 2.03% | -52.46 |  |
| COc1ccc(C2c3c(ccc4ccccc34)OC(=N)C2(Br)C#N)cc1OC (stereo not drawn) | 2.61 | 7.63% | -66.17 |  |
| CC(=O)Oc1ccc(C=C2N=C(c3ccccc3)OC2=O)c(OC(C)=O)c1 | 2.13 | 3.75% | -6.54 |  |
| COc1ccc(-c2c(C#N)c(=O)oc3c2ccc2ccccc23)cc1 |  | 2.65% and 6.62% |  | 4.75% and -0.52% |
| Cl.Nc1c2c(nc3c1C(c1c(Cl)cccc1Cl)c1ccc4ccccc4c1O3)CCCC2 (stereo not drawn) | 3.98 | -1.11% | -3.69 |  |
| Cc1nc(Nc2ccccc2)c2cnn(-c3ccccc3)c2n1 | 17.53 | 0.68% | -5.65 |  |
| C#CC[n+]1ccccc1N.[Br-] | -10.26 | 1.82% | -3.96 |  |
| COc1ccc(CNNC(=O)c2cc3ccccc3[nH]2)cc1 | -6.62 | 0.44% | -2.55 |  |
| O=C(NNCc1ccco1)c1cc2ccccc2[nH]1 | 1.78 | -0.84% | -3.8 |  |
| CC1=N/C(=C(\C)c2ccccc2)C(=O)O1 | -1.65 | 0.7% | -3.17 |  |
| CCCCNNC(=O)c1cc2ccccc2[nH]1 | -6.75 | -0.51% | -1.71 |  |
| CC#CCN(C)Cc1cc2cc(OCc3ccccc3)ccc2n1C.O=C(O)C(=O)O | 22.38 | 3.08% | -0.27 |  |
| Cc1nn(-c2ccccc2)c2ncnc(Nc3ccccc3)c12 | 14.62 | 0.48% | -2.23 |  |
| COC(=O)C(NC(=O)c1ccccc1)=C(C)c1ccccc1 | 19.09 | -0.01% | -1.2 |  |
| COc1cccc(C2c3c(ccc4ccccc34)OC(=N)C2(Br)C#N)c1 (stereo not drawn) |  |  |  | 14.84% and 5.04% |

| Structure (SMILES) | Inhibition (Klebsiella pneumoniae) [%] | Inhibition (Candida albicans) | Inhibition (Cryptococcus neoformans) [%] | Inhibition (Klebsiella pneumoniae; 32 ug/mL) |
| --- | --- | --- | --- | --- |
| CC(C(=O)O)c1c[nH]c2ccccc12 (stereo not drawn) | 21.1 | 31.5% | -3.89 |  |
| CC(=O)Nc1nn(C)c2nc3nc4c(c(N)c3cc12)CCCC4 |  |  |  | 12.62% and 9.74% |
| C#CCN(C)Cc1cc2cc(OCCCC3CCN(Cc4ccc(OC)c5ncccc45)CC3)ccc2n1C | -9.53 | 0.97% | -73.89 |  |
| N#Cc1cc2c(N)c3c(nc2nc1Cl)CCN(Cc1ccccc1)C3 | 13.32 | 2.4% | -88.69 |  |
| COc1ccccc1C1C(C#N)=C(N)Oc2c1ccc1ccccc21 (stereo not drawn) | 8.71 | 1.78% | -34.5 |  |
| CN(C)c1nc(N)c(C#N)cc1C#N.Cl |  | 3.18% and 2.67% |  | -3.22% and 8.57% |
| C#CCN(C)c1nc(N)c(C#N)cc1C#N |  |  |  | 17.2% and 7.82% |
| CC(=O)Oc1ccc(C=C2N=C(C)OC2=O)cc1 | 7.96 | -1% | -2.97 |  |
| COc1ccc2c(ccn2C)c1 | 14.15 | 1.33% | -1.95 |  |
| COC1(N)Oc2ccc3ccccc3c2C(c2ccccc2)C1(Br)C#N (stereo not drawn) | -5.7 | 8.36% | -6.17 |  |
| COc1ccc2c(c1)cc(CO)n2C | 4.36 | 3.54% | -5.23 |  |
| Cn1c(CNNC(=O)Cc2cccc3ccccc23)cc2ccccc21 | 2.56 | -0.25% | -2.04 |  |
| Cc1ccc(C2c3c(Cl)nnnc3Oc3ccc4ccccc4c32)cc1 (stereo not drawn) | 9.62 | 2.22% | -3.15 |  |
| O=C(COc1ccc2ccccc2c1)NNCc1c[nH]c2ccccc12 | 9.52 | 3.01% | -4.32 |  |
| CCOC(=O)c1c(C)nc(/N=N/c2nc(C)c(C(=O)OCC)c(-c3ccccc3)c2C#N)c(C#N)c1-c1ccccc1 | 0.93 | -1.11% | -2.65 |  |
| Nc1c2c(nc3c1CC(c1c(Cl)cccc1Cl)C(=O)N3)CCCC2 (stereo not drawn) | 0.93 | -0.19% | -92.02 |  |
| C#CCNc1nc(Cl)c(C#N)c(-c2ccccc2)c1C#N | -23.73 | 1.27% | -7.07 |  |
| C=CCNc1nc(N)c(C#N)cc1C#N | 12.19 | 3.01% | -39.35 |  |
| COc1ccc(C2C(C#N)=C(N)Oc3ccc4ccccc4c32)cc1 (stereo not drawn) | 8.69 | 1.62% | -30.57 |  |
| N#Cc1cc(Br)cc(Br)c1N | -0.57 | 4.77% | -9.46 |  |
| CC(=O)CC(=O)N1[C@@H]2C[C@H]3CCC2(CS1(=O)=O)C3(C)C | 13.63 | 5.03% | -2.49 |  |
| O=C1SC(SCc2ccccc2)=NC1=Cc1ccc2c(c1)OCO2 | -9.46 | 1.96% | -6.24 |  |
| N#Cc1cc(C#N)c(NCCC2CCN(Cc3ccccc3)CC2)nc1N | 15.31 | 0.11% | -88.16 |  |
| CC1CC(=O)Nc2c1c(Cl)nc1nc3c(c(N)c21)CCCC3 (stereo not drawn) | 13.46 | 3.48% | -92.92 |  |
| Cc1ccc(C2C(C#N)=C(N)Oc3c2ccc2ccccc32)cc1 (stereo not drawn) | 1.87 | -0.54% | -6.98 |  |
| COc1cc(C2C(C#N)=C(N)Oc3ccc4ccccc4c32)ccc1O (stereo not drawn) | 5.47 | 0.23% | -49.89 |  |

| Structure (SMILES) | Inhibition (Klebsiella pneumoniae) [%] | Inhibition (Candida albicans) | Inhibition (Cryptococcus neoformans) [%] | Inhibition (Klebsiella pneumoniae; 32 ug/mL) |
| --- | --- | --- | --- | --- |
| Br.C#CCNCC | 7.82 | 3.14% | -9.78 |  |
| Nc1c2c(nc3nc4ccccc4nc13)CCCC2 | -2.37 | 2.21% | -107.03 |  |
| COc1ccc(C2C(C#N)=C(N)Oc3ccc4ccccc4c32)cc1OC (stereo not drawn) | 12.8 | 5.6% | -62.6 |  |
| CCOC(=O)c1cc(C#N)c(N)nc1C | 5.86 | 2.73% | -17.38 |  |
| Cc1ccc(/C=C(\C#N)C(=O)c2ccccc2)cc1 | 11.17 | 1.76% | -10.05 |  |
| CC(=O)NCCc1ccccc1 | 14.22 | 1.13% | -3.47 |  |
| CSC1=NC(=Cc2ccccc2)C(=O)N1C | -0.86 | 3.12% | -9.15 |  |
| COc1ccc(-c2cc(-c3cc4c(C)cc(C)cc4nc3Cl)cc(=O)[nH]2)cc1 | 4.51 | 1.74% | 0.64 |  |
| CCC(CC)NNC(=O)c1c[nH]c2ccccc12.Cl | 14.64 | 1.1% | 4.78 |  |
| O=C1C=C(Nc2ccccc2)C(=O)N1c1ccccc1 | 6.46 | -0.48% | -3.49 |  |
| Cc1nn(-c2ccccc2)c2ncn3nc(-c4ccccc4)nc3c12 | 14.39 | 1.63% | -1.31 |  |
| CC#CCN.Cl | 8.69 | 3.96% | -2.53 |  |
| COc1cccc(C2c3ccc4ccccc4c3OC(=NBr)C2(Br)C#N)c1 (stereo not drawn) | 5.65 | -0.64% | -51.44 |  |
| N#Cc1c(N)nc(O)c(C#N)c1-c1ccccc1 | -0.05 | 5.45% | -42.69 |  |
| CC(C)(C)OC(=O)Nc1ccc(Cl)cn1 | 13.6 | -0.26% | -54 |  |
| O=C(N/N=C/c1c[nH]c2ccccc12)c1ccc(Cl)cc1 | 14.79 | 0.77% | -0.09 |  |
| C#CCN(C)Cc1cc2cc(OCCCCC3CCN(Cc4ccccc4)CC3)ccc2n1C | 10.12 | 2.73% | -48.77 |  |
| CC1(C)OS(=O)(=O)C2=C1NC(N)=C(C#N)C2c1ccccc1 (stereo not drawn) | 11.24 | 0.27% | -2.35 |  |
| O=C(N[C@H]1CC[C@@H](Br)[C@@H](Br)C1)C(F)(F)F | 11.37 | 9.4% | -47.65 |  |
| N#CC1(Br)C(=N)Oc2ccc3ccccc3c2C1c1cccc([N+](=O)[O-])c1 (stereo not drawn) | 16.38 | 11.2% | -26.58 |  |
| Cl.ClCCCCCN1CCCCC1 | 6.55 | 2.45% | -4.11 |  |
| O=C(NCc1ccccc1)c1cc2ccccc2[nH]1 | 1.5 | -0.44% | -6.86 |  |
| C=C1CNc2c(C#N)c(-c3ccccc3)c(C#N)c(=N)n21 | 0.65 | 3.22% | -41.17 |  |
| Cc1cnc2ccc(Br)cn12 | -1.82 | 1.23% | -0.9 |  |
| COc1nc2ccc(C)cc2cc1C=O | -5.34 | 5.7% | -4.83 |  |
